Drawing on PubChem BioAssay AID1839 (Johns Hopkins Ion Channel Center, 2009), this text covers signal change vs control minus 3*SD hit threshold (margin above threshold, higher = more increase) for 52 molecules.

Among all 2,400 compounds or so, about 220 (9.2%) were called active. For the sample, actives were picked, then their nearest neighbours and some compounds at random. A number with no mark means an inactive call.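 How the source made its calls: active means signal change above the mean of dofetilide-free buffer controls plus 3 SD, so a positive margin; inactive means the rest.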

The nature of this assay: thallium signal changes without hERG – cell-based, CHO-K1 parental line, FluxOR thallium flux, counter-screen for hERG block protection project, confirmation (AID 1839).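 Further: compounds applied alone with no dofetilide to cells lacking hERG.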 Conditions: CHO-K1 parental cells, FluxOR thallium flux fluorescence; at 10 µM.
Consider `CON/C=N/C(=S)Nc1ncc(C(F)(F)F)cc1Cl`, for which the signal change vs control minus 3*SD hit threshold (margin above threshold, higher = more increase) is 16.5% (active).
To `Cc1ccc(NC(=S)NC(=O)c2ccc(Br)o2)c(C)c1` belongs -19.5%; to `CC(C)C1Cc2c(sc3[nH]c(=S)n(Cc4ccccc4)c(=O)c23)CO1` (configuration not stated), -10.8%.
To `C=CCNC(=S)Nc1sc2c(c1C(=O)OCC)CC(C)(CC)OC2` (configuration not stated) belongs -1.5%.
As for `O=C(NC(=S)Nc1ccccc1)c1cccs1`, the signal change vs control minus 3*SD hit threshold (margin above threshold, higher = more increase) is -16.6%.
To `CCOC(=O)C1=C(c2ccccc2)NC(=O)NC1c1ccc(OC)c(OC)c1` (configuration not stated) belongs -32.6%; to `Cc1ccc(NC(=O)c2cc(NC(=O)/C=C\C(=O)O)ccc2N2CCCCC2)cc1`, -12.7%; to `COc1ccc2nc(NC(=S)NC(=O)c3ccco3)sc2c1`, 0.7% (active).
On to `COC(=O)C1=C(C)NC2=C(C(=O)CCC2)C1c1ccc(-c2ccsc2C(=O)OC)o1` (configuration not stated), for which the signal change vs control minus 3*SD hit threshold (margin above threshold, higher = more increase) was -17.8%.
To `O=c1cc(-c2ccccc2)nc2c(-c3ccccc3)c(C(F)(F)F)[nH]n12` belongs 8.1% (active); to `CC1Cc2ccccc2N1C(=S)NC(=O)c1ccco1` (configuration not stated), -28.6%.
To `CCOc1cc(Br)c(C(=O)O)cc1OC` belongs -30.9%.
In the case of `Cc1cccc(C)c1NC(=S)NC(=O)c1ccc(Br)o1`, the signal change vs control minus 3*SD hit threshold (margin above threshold, higher = more increase) is 18.7% (active).
To `O=C(NC(=S)Nc1ccccc1Cl)c1csnn1` belongs 39.6% (active).
Consider `N#Cc1ccc(-c2nc3ccc(Br)cc3c(=O)n2O)cc1`, for which the signal change vs control minus 3*SD hit threshold (margin above threshold, higher = more increase) is -5.1%.
To `COc1ccc(C)cc1NC(=O)C(=O)NNC(=O)c1ccco1` belongs 23.7% (active).
For `CCc1ccc(NC(=S)NC(=O)c2c(-c3ccccc3Cl)noc2C)cc1`, the signal change vs control minus 3*SD hit threshold (margin above threshold, higher = more increase) is -32.8%.
Consider `CCn1c(O)c(N=NC(=O)CNC(=O)c2ccccc2F)c2ccccc21`, for which the signal change vs control minus 3*SD hit threshold (margin above threshold, higher = more increase) is -28.7%.
To `CCCCn1nc(NC(=O)COC)c2cc3ccc(C)cc3nc21` belongs -27.6%.
As to `Cc1cccc(/C=N/n2c(COc3ccccc3)n[nH]c2=S)c1`, the signal change vs control minus 3*SD hit threshold (margin above threshold, higher = more increase) was -23.1%.
Take `COc1ccc(C(=O)CC(=O)C(=O)Nc2ccccc2Cl)cc1`: the signal change vs control minus 3*SD hit threshold (margin above threshold, higher = more increase) was 10.1% (active).
To `CC(C)(C)NC(=O)C(=O)NNC(=O)COc1ccc(Br)cc1` belongs 6.9% (active).
To `CSc1nc(C)c(Cc2ccccc2)c(=O)[nH]1` belongs -30.6%; to `CCCCOc1ccc(-c2c(C#N)c(N)[nH]c(=S)c2C#N)cc1`, -44.5%.
Turning to `O=C(O)CSc1nc2ccccc2nc1Cc1ccccc1F`, the signal change vs control minus 3*SD hit threshold (margin above threshold, higher = more increase) was -22.7%.
To `S=C(Nc1ccccc1)Nc1nc2ccccc2n1CCOc1ccccc1` belongs -30.2%.
To `CCCN(CCC)C(=S)NC(=O)c1ccc(-c2ccccc2)cc1` belongs 18.5% (active); to `O=c1cc(-c2c(F)c(F)c(F)c(F)c2F)oc2ccccc12`, -13.6%.
Regarding `O=C(NC(=S)N1CCc2ccccc21)c1ccco1`, the signal change vs control minus 3*SD hit threshold (margin above threshold, higher = more increase) was -18.3%.
To `C/C(=N\NC(=O)c1cc2ccccc2cc1O)c1ccccn1` belongs -32.4%; to `CCC1(c2ccccc2)NC(=S)N(c2ccc(C)c(C)c2)N1` (configuration not stated), 48.1% (active).
To `O=c1cc(-c2ccccc2)cc(-c2ccccc2)n1O` belongs -22.5%; to `CC(C)(C)NC(=O)C(=O)NNC(=O)c1ccccc1`, -23.3%.
To `COc1cc(CNn2nnnc2N)ccc1OCC(=O)NC(C)(C)C` belongs -34.7%; to `CC(NC(=O)CCNC(=O)c1ccco1)c1ccc(F)cc1` (configuration not stated), -35.2%.
For `C#CCN1C(=O)S/C(=C\c2ccc(-c3ccc(C(=O)O)cc3C)o2)C1=O`, the signal change vs control minus 3*SD hit threshold (margin above threshold, higher = more increase) is -26.1%.
To `O=c1c2ccccc2[nH]c(=S)n1CCC1=CCCCC1` belongs 3% (active); to `CCOC(=O)c1sc2nc(C)[nH]c(=S)c2c1C`, -9.2%; to `Cc1cc(NC(=O)/C(C#N)=C/c2ccco2)n(-c2ccccc2)n1`, -40.7%.
For `O=C1CC(N2CCN(c3ccccc3Cl)CC2)C(=O)N1c1ccc(F)cc1` (configuration not stated), the signal change vs control minus 3*SD hit threshold (margin above threshold, higher = more increase) is -20.8%.
To `O=[N+]([O-])c1cccc(/C=C/c2nc(C=Nc3ccccc3)c(O)o2)c1` belongs -34.1%.
In the case of `O=C(N/N=C\c1coc2ccccc2c1=O)c1ccco1`, the signal change vs control minus 3*SD hit threshold (margin above threshold, higher = more increase) was -25.6%.
Turning to `O=c1c2c3c(sc2[nH]c(=S)n1Cc1ccco1)CCC3`, the signal change vs control minus 3*SD hit threshold (margin above threshold, higher = more increase) is -6.1%.
As for `Cc1noc(C)c1CSc1ncnc2sc3c(c12)CCCCC3`, the signal change vs control minus 3*SD hit threshold (margin above threshold, higher = more increase) was -14.1%.
To `Cc1cccc(/C=C2/S/C(=N/N=C3\CC4CCC3(C)C4(C)C)NC2=O)c1` (configuration not stated) belongs -12.4%; to `CN(NC1OC(=O)c2ccccc21)c1ccccc1[N+](=O)[O-]` (configuration not stated), -30.9%; to `Cc1cc(-c2cccnc2)c(C#N)c(SCc2cccc(F)c2)n1`, -37.3%.
To `CCN1C(=O)/C(=C/c2ccc(C)s2)NC1=S` belongs 1.1% (active).
To `Cn1c(=O)c2sc3c(c2n(CC(=O)Nc2ccccc2)c1=O)COC(C)(C)C3` belongs -33%.
In the case of `CCc1ccc2[nH]c(O)c(N=Nc3nc(-c4ccccc4)cs3)c2c1`, the signal change vs control minus 3*SD hit threshold (margin above threshold, higher = more increase) is -38.8%.
For the molecule `COc1ccc(OC)c(NC(=O)C(=O)NNC(=O)c2cccs2)c1`, the signal change vs control minus 3*SD hit threshold (margin above threshold, higher = more increase) is -26.1%.
To `Fc1cccc2sc(Nc3nc4c(F)cccc4s3)nc12` belongs -6.3%.
